Reference: PubChem BioAssay
Activity calls are given as the source filed them. No rule for the calls is given here.

Target: Pantothenate synthetase (Mycobacterium tuberculosis (strain ATCC 25618 / H37Rv)) (UniProt P9WIL5)
Assay: Recombinant Mtb pantothenate synthetase (PanC) inhibitors, coupled enzyme, confirmatory (AID 375);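 also: 0% = full reaction with vehicle and 100% = no enzyme background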
Details: coupled enzyme assay; at 10 µM, active compounds read high

Sequence of Pantothenate synthetase (Mycobacterium tuberculosis (strain ATCC 25618 / H37Rv)) (P9WIL5 whole entry, looked up): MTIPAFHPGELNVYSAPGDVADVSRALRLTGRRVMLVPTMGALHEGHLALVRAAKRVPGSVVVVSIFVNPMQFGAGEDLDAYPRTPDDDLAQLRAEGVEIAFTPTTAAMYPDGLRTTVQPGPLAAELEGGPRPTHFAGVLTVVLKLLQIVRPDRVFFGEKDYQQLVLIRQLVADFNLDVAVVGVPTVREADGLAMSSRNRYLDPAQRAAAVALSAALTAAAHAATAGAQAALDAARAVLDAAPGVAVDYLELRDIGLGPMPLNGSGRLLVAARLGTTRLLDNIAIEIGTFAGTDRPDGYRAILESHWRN

| Structure (SMILES) | inhibition |
| --- | --- |
| COc1ccc(N2CCN(c3ncnc4c3cnn4-c3ccc(C)cc3C)CC2)cc1 | 8% (inactive) |
| Cc1ccc(-c2nn(-c3ccccc3)cc2CN(Cc2ccccc2)C(=O)CCC(=O)O)o1 | 8% (inactive) |
| CC(=O)CCc1ccc(OCCCCn2cncn2)cc1 | 0% (inactive) |
| CCC(=O)c1ccc(OCC(=O)N2CCc3cc(OC)c(OC)cc3C2)cc1 | 0% (inactive) |
| Cc1cc(SCC(N)=O)nc(SCC(=O)c2ccccc2)n1 | 0% (inactive) |
| Nn1cc(-c2ccccc2)nc1SCC(=O)N1CCN(S(=O)(=O)c2ccccc2)CC1 | 0% (inactive) |
| COc1ccccc1N1C(=O)CCC1(C#N)c1ccccc1 (stereo not given) | 0% (inactive) |
| CCN(CC)CCOC(=O)C1(c2ccc(OC)c(OC)c2)CCCC1 | 12% (inactive) |
| O=C1CCN(C(=O)c2ccccc2)C2CCCCC12 (stereo not given) | 0% (inactive) |
| OC(COc1ccc2ccccc2c1)CN1CCOCC1 (stereo not given) | 0% (inactive) |
| COc1ccccc1NC(=O)c1cc2n(n1)C(C(F)(F)F)CC(c1ccc3c(c1)OCO3)N2 (stereo not given) | 0% (inactive) |
| COCCn1c(C)cc(C(=O)COC(=O)CCN2C(=O)c3ccccc3C2=O)c1C | 0% (inactive) |
| Clc1ccc(Cl)c(-c2ccc(/C=N/c3ncn[nH]3)o2)c1 | 4% (inactive) |
| CCOC(=O)CSC1=C(C#N)C(=O)NC2(CCCCC2)S1 | 3% (inactive) |
| O=C(NCCCN1CCCC1=O)c1cccnc1 | 4% (inactive) |
| CSc1nnc(-c2nnc(SC)n2-c2ccccc2)n1-c1ccccc1 | 0% (inactive) |
| N#C/C(=C(/O)COC(=O)CCC1CCCCC1)c1nc2ccccc2[nH]1 | 6% (inactive) |
| CC1CCN(CCc2nc3cc(NS(=O)(=O)c4ccc(F)cc4)ccc3n2C)CC1 | 5% (inactive) |
| CCOc1ccc(OCc2cccc(C(=O)O)c2)cc1 | 6% (inactive) |
| CC1C=CC(C)C(C(=O)O)C1C(=O)O (stereo not given) | 0% (inactive) |

| Structure (SMILES) | inhibition |
| --- | --- |
| CCOc1ccc2ccccc2c1/C=N/n1cncn1 | 0% (inactive) |
| Cc1ccc(S(=O)(=O)CCc2nnc(NC(=O)c3cnccn3)s2)cc1 | 8% (inactive) |
| O=C(CSCc1cccc(F)c1)N1CCN(c2ccccc2)CC1 | 4% (inactive) |
| Cc1ccccc1CNS(=O)(=O)c1ccc2c(c1)OCCO2 | 0% (inactive) |
| O=C(NCCCN1CCCC1=O)C1CCN(S(=O)(=O)N2CCOCC2)CC1 | 0% (inactive) |
| Cn1cnnc1SCC(=O)Nc1sc2c(c1C#N)CCCCC2 | 1% (inactive) |
| CC(=O)Nc1ccc(Cl)cc1C(=O)O | 2% (inactive) |
| Nn1c(SCC(=O)Nc2ccc(Oc3ccccc3)cc2)nnc1C1CC1 | 7% (inactive) |
| CCn1ncc(C2=NOC(C(=O)Nc3ccc4c(c3)OCO4)C2)c1C (stereo not given) | 0% (inactive) |
| O=C1CCCCCN1CSc1nc2ccccc2s1 | 0% (inactive) |
| Cc1ccnc(N2CCN(C(=O)CSc3nc4ccccc4nc3N3CCCCC3)CC2)c1 | 1% (inactive) |
| CCn1c(=O)cc(SCC(=O)Nc2ccc3c(c2)OCO3)c2ccccc21 | 0% (inactive) |
| COc1cccc(-c2nc(CS(=O)(=O)CC(=O)NCc3ccc(Cl)cc3)c(C)o2)c1 | 0% (inactive) |
| CCc1nc(C)ccc1OCC(=O)O | 3% (inactive) |
| CCOC(=O)c1cc2sccc2n1CC(=O)Nc1ccc(OC)cc1OC | 0% (inactive) |
| Cc1ccccc1NC(=O)C1CCC(C)(C(=O)O)C1(C)C (stereo not given) | 0% (inactive) |
| Clc1ccc(-n2ncc3c(NCCCn4ccnc4)ncnc32)cc1 | 0% (inactive) |
| C=CCC1(O)C(=O)Nc2ccccc21 (stereo not given) | 0% (inactive) |
| Cn1c(COc2ccccc2)nnc1SCC(=O)Nc1ccc(N2CCOCC2)c(Cl)c1 | 6% (inactive) |
| O=C(C1CCCN(S(=O)(=O)c2cccs2)C1)N1CCc2ccccc2C1 (stereo not given) | 9% (inactive) |
